# Results as given in PubChem BioAssay AID1345085 (National Center for Advancing Translational Sciences (NCATS), 2018).
# Records with an inconclusive call do not appear. The source made the active and inactive calls. Calls come from the whole dose curve; as a rule, active = well fitted cell-killing curve with a large enough effect; inconclusive = small, poorly fitted or top-dose-only effect, or effect the other way; inactive = no such curve, though single readings can be large or run the other way.
# Test system: Jar
# Test: Confirmatory qHTS for gynecologic anti-cancer compounds from libraries of approved drugs and bioactive compounds; note: nearly all actives have a fitted effect of over 55% in size
# Details: gynecologic cancer cell panel viability, ATPlite luminescence, 48 h; series mostly up to 57.6 µM
# Outline: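 Seeding 1,000 cells per well preceded overnight (16 h) attachment, after which 48 h drug treatment across 57.5 uM–0.977 nM (11 points) was applied. Remaining cellular ATP, detected by ATPlite luminescence, defined IC50.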
# Potency is the fitted concentration of half-maximal effect.
row,SMILES,Potency
1,Cn1cnc2c(F)c(Nc3ccc(Br)cc3Cl)c(C(=O)NOCCO)cc21,inactive
2,NS(=O)(=O)OC[C@@H]1C[C@@H](n2ccc3c(N[C@H]4CCc5ccccc54)ncnc32)C[C@@H]1O,inactive
3,Cc1nc(Nc2ncc(C(=O)Nc3c(C)cccc3Cl)s2)cc(N2CCN(CCO)CC2)n1,21.7 µM (active)
4,CCOc1cc2ncc(C#N)c(Nc3ccc(F)c(Cl)c3)c2cc1NC(=O)/C=C/CN(C)C,1.72 µM (active)
5,Cc1cc(SCc2sc(-c3ccc(C(F)(F)F)cc3)nc2C)ccc1OCC(=O)O,inactive
6,Cc1cc(Nc2cc(N3CCN(C)CC3)nc(Sc3ccc(NC(=O)C4CC4)cc3)n2)n[nH]1,inactive
7,COc1ccc(-c2nc3ccc(C4=NNC(=O)CC4C)cc3[nH]2)cc1 (configuration not stated),21.7 µM (active)
8,NC(=O)c1cccc2cn(-c3ccc([C@@H]4CCCNC4)cc3)nc12,inactive
9,Cc1ccc(C(=O)Nc2ccc(CN3CCN(C)CC3)c(C(F)(F)F)c2)cc1C#Cc1cnc2[nH]ncc2c1,inactive
10,Cc1nc(N)ncc1-c1nc(N2CCOCC2)c2sc(C(C)(C)O)cc2n1,7.69 µM (active)
11,Cc1cc(C2CCCCC2)n(O)c(=O)c1,8.86 µM (active)
12,COC(=O)c1ccc2c(C(=Nc3ccc(N(C)C(=O)CN4CCN(C)CC4)cc3)c3ccccc3)c(O)[nH]c2c1,inactive
13,CC(Oc1cc(-n2cnc3ccc(CN4CCN(C)CC4)cc32)sc1C(N)=O)c1ccccc1C(F)(F)F (configuration not stated),3.06 µM (active)
14,CN1C(=O)C(Cc2c[nH]c3ccccc23)NC1=S (configuration not stated),inactive
15,CCCC(=O)O[C@]1(C(=O)CCl)[C@@H](C)C[C@H]2[C@@H]3CCC4=CC(=O)C=C[C@]4(C)[C@@]3(F)C(=O)C[C@@]21C,43.2 µM (active)
16,Nc1ccn([C@@H]2O[C@H](CO)[C@@H](O)C2(F)F)c(=O)n1,inactive
17,C[C@@H](Oc1cc(-c2cnn(C3CCNCC3)c2)cnc1N)c1c(Cl)ccc(F)c1Cl,15.3 µM (active)
18,CC(C)C[C@H](NC(=O)[C@H](Cc1ccccc1)NC(=O)c1cnccn1)B(O)O,0.0485 µM (active)
19,Cc1cnc(Nc2ccc(OCCN3CCCC3)cc2)nc1Nc1cccc(S(=O)(=O)NC(C)(C)C)c1,17.2 µM (active)

row,SMILES,Potency
1,CO[C@@]12[C@H](COC(N)=O)C3=C(C(=O)C(C)=C(N)C3=O)N1C[C@@H]1N[C@@H]12,inactive
2,Cc1cc(Nc2nc(N[C@@H](C)c3ccc(F)cc3)c(C#N)cc2F)n[nH]1,2.73 µM (active)
3,CC(C)Oc1ccc(C(=O)NC(CNC(=O)CN(C)C)Cc2ccc(-c3cn4cccc(C(C)O)c4n3)cc2)cc1Cl (configuration not stated),0.172 µM (active)
4,CN(C)CCC(CSc1ccccc1)Nc1ccc(S(=O)(=O)NC(=O)c2ccc(N3CCN(Cc4ccccc4-c4ccc(Cl)cc4)CC3)cc2)cc1[N+](=O)[O-] (configuration not stated),8.63 µM (active)
5,COc1cc2c(Nc3ccc(NC(=O)c4ccccc4)cc3)ncnc2cc1OCCCN1CCOCC1,38.5 µM (active)
6,COc1ccc(CCC(=O)c2c(O)cc(O[C@@H]3O[C@H](CO)[C@@H](O)[C@H](O)[C@H]3O[C@@H]3O[C@@H](C)[C@H](O)[C@@H](O)[C@H]3O)cc2O)cc1O,inactive
7,FC(F)(F)c1ccc(/C=C/c2nc(COc3ccc(CCCCn4ccnn4)cc3)co2)cc1,0.0172 µM (active)
8,O=C(CCCCCCC(=O)Nc1ccccc1)NO,3.85 µM (active)
9,CC[C@]1(O)C[C@H]2CN(CCc3c([nH]c4ccccc34)[C@@](C(=O)OC)(c3cc4c(cc3OC)N(C=O)[C@H]3[C@@](O)(C(=O)OC)[C@H](OC(C)=O)[C@]5(CC)C=CCN6CC[C@]43[C@@H]65)C2)C1,0.273 µM (active)
10,CC(=O)O[C@H]1C(=O)[C@@]2(C)[C@H]([C@H](OC(=O)c3ccccc3)[C@]3(O)C[C@H](OC(=O)[C@H](O)[C@@H](NC(=O)c4ccccc4)c4ccccc4)C(C)=C1C3(C)C)[C@]1(OC(C)=O)CO[C@@H]1C[C@@H]2O,0.0366 µM (active)
11,CNC(=O)c1nn(C)c2c1C(C)(C)Cc1cnc(Nc3ccc(N4CCN(C)CC4)cc3)nc1-2,1.72 µM (active)
12,Cn1c(=O)c(F)c(Nc2ccc(I)cc2F)c2c(=O)n(CC(O)CO)cnc21 (configuration not stated),inactive
13,N=C(N)c1ccc(OCCCCCOc2ccc(C(=N)N)cc2)cc1,5.44 µM (active)
14,CCN(CC)CCCC(C)Nc1ccnc2cc(Cl)ccc12 (configuration not stated),inactive
15,CC(Oc1ccc2[nH]nc(/C=C/c3cnn(CCO)c3)c2c1)c1c(Cl)cncc1Cl (configuration not stated),inactive
16,NC(=O)c1ccc2nc(-c3ccc(Oc4ccc(Cl)cc4)cc3)[nH]c2c1,24.3 µM (active)
17,Cc1ccc(C(=O)Nc2ccc(CN3CCN(C)CC3)c(C(F)(F)F)c2)cc1C#Cc1cnc2cccnn12,30.6 µM (active)
18,c1nc2nc(Nc3ccc(N4CCOCC4)cc3)nc(NC3CCCCC3)c2[nH]1,9.43 µM (active)
